# Results reported in ChEMBL document CHEMBL3988442, “University of Dundee, Small-Polar-MMV Screening Library” (2021).
# About 1,200 (3.2%) of roughly 38,000 compounds showed an effect of 50% or more. The median lay at about -58%. The entries come from a sample that favours strong results as a whole.
# Test system: Plasmodium falciparum
# Assay: Calibr Malaria Delayed Death Assay SOP
# Type: functional, organism-based
# Parameters: scale not given: in the data most compounds retested in dose-response had high values
# Conditions: concentration 4.99e-06 (unit not given; other assays of the set use mol/L)
row,SMILES,Percent Effect [%]
1,Cn1cc(C[C@H]2[C@H](O)CCN2Cc2ccc(F)cc2)cn1.O=C(O)C(F)(F)F,1.719
2,Cl.Cn1ncc2c1CCCC2NCc1cccc(F)c1 (stereo not drawn),10.36
3,Cc1nc2c(c(N(C)CC3Cc4ccccc4CN3C)n1)CCNCC2 (stereo not drawn),41.97
4,OC(CN1CCOCC1)c1cc(Cl)ccc1Cl (stereo not drawn),-41.91
5,OCCN1CCC(CNCc2cn(-c3ccccc3)nn2)CC1,-75.43
6,Cc1ccc(CN(CCCO)Cc2nc3ccccc3[nH]2)s1,-85.6
7,CCN1CCOC(CNCc2ccccn2)C1 (stereo not drawn),-142.7
8,Cc1cc(C)cc(NC(=O)c2cnc(N3CCN(C)CC3)nc2C)c1,-105.5
9,COc1cc2c(cc1CN1C[C@@H](CN3CCOCC3)[C@@H](CO)C1)CCC2,19.43
10,CCc1nn(C)c(Cl)c1CN1CCCC(c2cc(O)nc(C)n2)C1 (stereo not drawn),11.23
11,Cc1cc(C2CCCN2CC(=O)N(CCC#N)c2ccccc2F)on1 (stereo not drawn),-128.3
12,CN(CC1(CO)CCC1)C(=O)c1cc(COc2ccccc2F)[nH]n1,-88.13
13,CC(C)CC(=O)N1CC[C@H]2N(C)CC[C@@]2(C(=O)Nc2cccnc2)CC1.O=C(O)C(F)(F)F.O=C(O)C(F)(F)F,15.37
14,Cc1cc(CC(=O)NC2CCCN(c3ccccc3Cl)C2=O)n[nH]1 (stereo not drawn),-141.2
15,Cc1ccc(O)c(CNCC(C)c2nc3ccccc3o2)n1 (stereo not drawn),62.12
16,Cc1ccc(-c2cccc(N3CCC(NC4CCOCC4)CC3)c2)cc1,-119.9
17,CC(O)CN1CCC(CNCc2cccc(OC(C)C)c2)CC1 (stereo not drawn),61.47
18,CC(NCc1ccc(C(N)=O)cc1)c1ccc(Cl)c(Cl)c1.Cl (stereo not drawn),4.882
19,CC(C)NC(=O)NC[C@H]1C[C@@H]2CCN1C[C@@H]2CN(C)c1ccccc1,-39.27
20,N[C@H]1CN(C(=O)c2ccc3[nH]c(CO)nc3c2)C[C@@H]1c1ccccc1,-84.77
21,O=C(NCc1ccco1)[C@H]1CC[C@@H]2[C@@H](CCN2c2ncccn2)O1.O=C(O)C(F)(F)F,-5.9
22,Fc1ccc(C2CCCCN2Cc2cc(-c3ccccn3)no2)cc1 (stereo not drawn),-40.19
23,COCCCNc1nc(CNC(C)=O)cc(-c2ccco2)n1,-87.48
24,COc1ccnc(N2CCC(OCCN3CCCCC3)C2)n1 (stereo not drawn),51.05
25,CS(=O)(=O)CCN1CCC(Nc2c(Cl)cccc2C#N)CC1,-32.59

row,SMILES,Percent Effect [%]
1,Cc1sc2nc(CCN)nc(N3CCS(=O)(=O)CC3)c2c1C,-119.4
2,O=C(NCCc1ccccn1)[C@@H]1CC[C@@H]2[C@@H](CCN2Cc2ccoc2)O1.O=C(O)C(F)(F)F.O=C(O)C(F)(F)F,-61.1
3,Cn1ccnc1CN1CCC(c2ccnc(-c3cccc(O)c3)c2)C1 (stereo not drawn),27.57
4,CO[C@@H]1CCN(Cc2nccs2)C[C@@H]1Cc1cccc(C)c1.O=C(O)C(F)(F)F,-13.39
5,CC(C)(C)OC(=O)N1CCN(S(=O)(=O)CCCC#N)C2(CCCCC2)C1,-7.011
6,CCN1CCC2(CC1)CC(CC(=O)N(C)C)c1ccc(F)cc12 (stereo not drawn),-67.07
7,Cc1nn(C)c(C)c1-c1ccnc(N(C)Cc2noc(C(C)C)n2)n1,-30.97
8,Cc1nn(C)cc1-c1ccnc(N2CCCN(CC(C)C)CC2)n1,-23.38
9,c1cc(N2CCC3(COCc4cnc(NCC5CC5)nc43)C2)ncn1 (stereo not drawn),-14.49
10,CCn1ncc(Cl)c1CN(C)C(=O)CCn1ncc(Br)c1C,-15.28
11,CC1CCCCN1c1nc2c(c(=O)[nH]1)CCN(Cc1ccccc1F)C2 (stereo not drawn),13.92
12,O=S(=O)(Nc1ccc2c(c1)OCCO2)N1CCCCC1,-170
13,COc1cc(F)ccc1-c1cc(CO)ccn1,-93.03
14,CCOCCN1CCN(CCc2ccc3c(c2)CCO3)CC1,-44.63
15,COc1ccc(NC(=O)Cn2nc(C)ccc2=O)cc1OC,-36.97
16,CCN1CCOC(CNCc2ccc(OC)c(F)c2)C1 (stereo not drawn),-53.15
17,O=C1CCc2cc(-c3csc(CCN4CCOC4=O)n3)c(F)cc2N1,10.62
18,Cc1ccc(CNC(C)c2nnc3n2CCCC3)o1 (stereo not drawn),-20.3
19,O=C(c1cc(Cl)c2c(c1)OCO2)N1CCN(c2cnccn2)CC1,-89.48
20,OCC1(Cc2cccc(Cl)c2)CCCN(c2ncccn2)C1 (stereo not drawn),-87.85
21,CC(C)n1c(=O)c2ccccc2n(CCCN(C)C)c1=O.Cl,57.86
22,CCOCCNC(=O)c1cccnc1Sc1cc(OC)ccc1OC,-83.15
23,CC(C)(C)c1n[nH]c(C2CN(C(=O)Cn3ccccc3=O)CCO2)n1 (stereo not drawn),-54.87
24,Cc1noc(C)c1CN1CCc2ncnc(-c3cnn(C)c3)c2CC1.O=C(O)C(F)(F)F,-17.12
25,COC(=O)N1CCCN(Cn2nc(C)c(Br)c2C)CC1,-78.94

row,SMILES,Percent Effect [%]
1,O=C(O)C(F)(F)F.O=C(c1cccs1)N1CC[C@@H]2CN(C3CCOCC3)CCO[C@@H]2C1,-28.53
2,N#Cc1ccc(CNC(=O)NC2CCN(CC(F)(F)F)C2)cc1 (stereo not drawn),-80.57
3,CC(C)NC(=O)[C@@H]1CC[C@@H]2[C@@H](CCN2Cc2cn(C)c3ccccc23)O1.O=C(O)C(F)(F)F,76.85
4,CCCS(=O)(=O)N1CC[C@@H]2[C@@H]1CC(=O)N2Cc1csc(C)n1,-243.1
5,CCCc1cncnc1N1CCC(NCc2ccc(O)cc2)CC1,48.9
6,CC(C)C(=O)N1CCC2(CCN2CC2CC2)C1.O=C(O)C(F)(F)F (stereo not drawn),-79.93
7,Cn1cc(Br)c(C(=O)NCCCn2cc(Cl)cn2)n1,-63.62
8,Cc1cc(N2CCCC(O)(CN(C)C)C2)c2cc3c(cc2n1)OCO3 (stereo not drawn),79.58
9,COc1cc(CN(CCCN(C)C)Cc2ccccn2)cc2c1OCO2.O=C(O)CC(O)(CC(=O)O)C(=O)O,79.66
10,CNS(=O)(=O)CCCN1CCCC1c1cc(C)on1 (stereo not drawn),-107.9
11,CCCN1CCN(CC(O)c2ccc(OC(F)(F)F)cc2)CC1 (stereo not drawn),42.81
12,Cc1ccc(C(=O)N2CC(Oc3ccccc3C)C2)s1,-70.19
13,O=C1CC(c2ccc3c(c2)OCO3)c2cnn(C3CCCC3)c2N1 (stereo not drawn),-69.51
14,O=C(O)CCC(=O)N1CCC(c2noc3cc(F)ccc23)CC1,-92.3
15,NC(=O)CCN(CC(=O)NCc1ccccn1)c1ccc(F)cc1,-98.56
16,Cc1cccc(C2(NCCCS(C)(=O)=O)CCCC2)c1,88.41
17,COc1cccc(CNCc2cccc(Cl)c2)c1O,84.59
18,COc1ccc(CN2CCCC2)cc1Oc1ccc(NC(C)=O)cc1,-51.76
19,CC(=O)N1CCc2nc(-c3ccccc3)nc(NC(C)C)c2CC1,-31.72
20,Cc1cnc(N(C)Cc2cnc3ccccc3n2)nc1N(C)C,-4.617
21,COc1ccc(C(C)NCc2cccs2)cc1Cn1cccn1 (stereo not drawn),28.81
22,Cc1nccn1CC1CCCN(C(=O)Cc2ccsc2)C1 (stereo not drawn),-60.26
23,CN(CCO)CC1COCCN1C(=O)C1(c2cccs2)CCCC1.O=CO (stereo not drawn),45.51
24,CC(C)CN1CCCC2(CCN(c3ccc(C#N)cn3)C2)C1.O=C(O)C(F)(F)F (stereo not drawn),4.981
25,CN1CCC(N(Cc2ccco2)S(=O)(=O)c2cc(Br)ccc2Br)CC1,75.01

row,SMILES,Percent Effect [%]
1,CN1CCCCCC1C(=O)N1CCN(c2ccccc2C#N)CC1 (stereo not drawn),59.17
2,O=S(=O)(N1CCCC1)N(Cc1ccccc1)CC1CCCO1 (stereo not drawn),-64.47
3,Cc1nc[nH]c1-c1nccn1CCN1CCCC1=O,-100.3
4,CCc1nnc(SCc2cc(=O)n3c4c(sc3n2)CCCC4)[nH]1,-134.4
5,CCc1nnc2n1CCN(C(=O)C1CCC(n3cccc3)CC1)C2 (stereo not drawn),-12.54
6,Cc1ccc(-c2cnc3n2CCN(C)C32CCN(CC3CC3)CC2)cc1.O=C(O)C(F)(F)F.O=C(O)C(F)(F)F.O=C(O)C(F)(F)F,38.95
7,CCNC(=O)c1ccc(N2CCCC(c3nccn3C(C)C)C2)nc1 (stereo not drawn),-31.13
8,Cc1ccoc1C(=O)NC1CCN(Cc2ccccc2F)CC1,-117.1
9,CCc1cnc(C)nc1NCCN1CCOCC1,-14.69
10,Cc1nc(CCNc2nc(N(C)C)nc3c2CCCC3)cc(=O)[nH]1,-16.34
11,O=C(Cc1ccc2c(c1)OCCO2)NC1CCCC1,-102.8
12,Cc1ccc(-c2nc(CNS(=O)(=O)N(C)C)[nH]c2-c2ccccn2)cc1,-8.879
13,CC(NC(=O)N1CCNC(=O)CC1)c1c(F)cccc1Cl (stereo not drawn),-91.59
14,CNCC[C@H]1CC(C)(C)Oc2ccc(OC)cc21,72.51
15,Cc1nn(CC(=O)N2CCC3(CN(C)C(=O)O3)C2)c(=O)c2ccccc12 (stereo not drawn),-0.9093
16,Cc1ccccc1CN(Cc1ccc(S(C)(=O)=O)cc1)CC(C)C,-26.42
17,COc1ccccc1N1CCC(CNCc2cccc(C#N)c2)C1 (stereo not drawn),0.8345
18,CC(Nc1cccc(F)c1C#N)c1cccc(S(N)(=O)=O)c1 (stereo not drawn),-56.47
19,Cc1c(CNC2CCN(c3ccccc3OC(F)F)C2)cnn1C (stereo not drawn),69.48
20,CN(Cc1ccccc1)c1ncccc1CNC1CCCC1,65.38
21,CNS(=O)(=O)c1cccc(CNC(=O)CCc2ccsc2)c1,-45.32
22,CCOC(=O)CN(C)Cc1cnc(C)s1,-144.9
23,O=C(CNC(=O)C1(c2ccc(F)cc2F)CCC1)Nc1ccccn1,-17.94
